Assays:
Assay in all cases: PBM binding z-score (relative to random genomic background probes); higher = stronger binding; sequences stand for … in GC…GCGATTGACAGCGTAGAATGAAGG
[1] = tested on: FXR:RXRa (NR concentration 270 nM, RXRa partner concentration 90 nM)
Outline: (§1)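 Custom Agilent 4×180K protein-binding microarrays carried double-stranded probes, each with a 34-nt variable region. These regions held direct-repeat seeds, single-nucleotide variants, half-site ablations and random human genomic background sequences. Ligand-free nuclear receptor dimers were incubated on the arrays for 1 h, antibodies against each partner (one per run) detected binding, and scanned fluorescence was regression-normalized. Binding z-scores take the random background probes as reference.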

[2] = tested on: LXRa:RXRa (NR concentration 270 nM, RXRa partner concentration 90 nM)
Outline: as §1

[3] = tested on: LXRa homodimer (NR concentration 270 nM)
Outline: as §1

[4] = tested on: LXRb:RXRa (NR concentration 270 nM, RXRa partner concentration 90 nM)
Outline: as §1

[5] = tested on: LXRb homodimer (NR concentration 270 nM)
Outline: as §1

[6] = tested on: PPARa:RXRa (NR concentration 270 nM, RXRa partner concentration 90 nM)
Outline: as §1

[7] = tested on: PPARg:RXRa (NR concentration 180 nM, RXRa partner concentration 90 nM)
Outline: as §1

[8] = tested on: PPARg:RXRa 270nM:90nM, anti-RXR (NR concentration 270 nM, RXRa partner concentration 90 nM)
Outline: as §1

[9] = tested on: PPARg:RXRa 30nM:10nM, anti-RXR (NR concentration 30 nM, RXRa partner concentration 10 nM)
Outline: as §1

[10] = tested on: PPARg:RXRa 90nM:30nM, anti-RXR (NR concentration 90 nM, RXRa partner concentration 30 nM)
Outline: as §1

[11] = tested on: PPARg:RXRa DBDmut IVT, anti-RXR (DBD mutation: RXRa K156A/R161A, NR concentration 270 nM, RXRa partner concentration 90 nM)
Outline: as §1

[12] = tested on: PPARg:RXRa IVT, anti-PPARg (NR concentration 270 nM, RXRa partner concentration 90 nM)
Outline: as §1

[13] = tested on: PPARg DBDmut:RXRa IVT, anti-PPARg (DBD mutation: PPARg1 K132A/R137A, NR concentration 270 nM, RXRa partner concentration 90 nM)
Outline: as §1

[14] = tested on: PPARg DBDmut IVT, anti-PPARg (DBD mutation: PPARg1 K132A/R137A, NR concentration 270 nM)
Outline: as §1

[15] = tested on: PPARg homodimer (NR concentration 180 nM)
Outline: as §1

[16] = tested on: PXR:RXRa (NR concentration 270 nM, RXRa partner concentration 90 nM)
Outline: as §1

[17] = tested on: PXR homodimer (NR concentration 270 nM)
Outline: as §1

[18] = tested on: RARa:RXR (NR concentration 270 nM, RXRa partner concentration 90 nM)
Outline: as §1

[19] = tested on: RARa homodimer (NR concentration 270 nM)
Outline: as §1

[20] = tested on: RARb:RXRa (NR concentration 270 nM, RXRa partner concentration 90 nM)
Outline: as §1

Sequence | PBM binding z-score [1] | PBM binding z-score [2] | PBM binding z-score [3] | PBM binding z-score [4] | PBM binding z-score [5] | PBM binding z-score [6] | PBM binding z-score [7] | PBM binding z-score [8] | PBM binding z-score [9] | PBM binding z-score [10] | PBM binding z-score [11] | PBM binding z-score [12] | PBM binding z-score [13] | PBM binding z-score [14] | PBM binding z-score [15] | PBM binding z-score [16] | PBM binding z-score [17] | PBM binding z-score [18] | PBM binding z-score [19] | PBM binding z-score [20]
CATACAGGGTCAGCTTGGCCAGAGTAGGGACGGC | 4.12 | 2.73 | -0.212 | 1.86 | 0.138 | 4.1 | 2.78 | 2.88 | 0.385 | 1.57 | 1.04 | 2.5 | 0.91 | 0.462 | 1.09 | 2.01 | -0.3 | 2.93 | 0.544 | 3.99
GCTTGTAAATCAAGGTTAAGAAAGACTAAGCTAA | 0.61 | 1.71 | 0.223 | 0.926 | -0.355 | 1.56 | 0.214 | 0.467 | 0.122 | 0.622 | 0.268 | 0.664 | -0.64 | 0.161 | 0.00597 | 0.564 | -0.123 | 1.05 | -0.0975 | 0.808
CCTACTGGGCCATTCAGAGCTCATTGATCATATG | -0.592 | -0.786 | -0.476 | -0.728 | -0.785 | 0.169 | 0.223 | 0.0807 | -0.459 | -0.224 | 4.75 | 3.12 | -0.435 | -0.6 | -0.275 | -0.612 | -0.562 | -0.258 | -0.409 | -0.143
GCTCGGAGGACAAGGTCAGCGCTTTGTCCGTAGA | 2.42 | 2.15 | -0.539 | 1.88 | -0.677 | 2.94 | 0.785 | 2.1 | -0.477 | 0.958 | 0.29 | 1.07 | -1.37 | -1.53 | 1.12 | 2.18 | -0.34 | 2.68 | -0.859 | 3.88
TATACAGGGCCAAAGGCCAGAGTACGAATGTCGA | 0.18 | 0.14 | -0.21 | -0.197 | 0.431 | 1.38 | 4.12 | 4.61 | 2.62 | 4.32 | -0.282 | 1.6 | 0.275 | -0.0589 | 0.362 | -0.0978 | -0.0965 | 0.479 | -0.305 | 1.53
AGAACGAGGGCAATGGGTTGATAGCACGGGTGGC | 0.877 | 0.764 | -0.127 | 0.316 | 0.02 | 1.67 | 1.78 | 1.38 | -0.00991 | 1.08 | 3.27 | 3.01 | 0.598 | -0.394 | 1.19 | 1.48 | 4.66 | 0.466 | 0.403 | 2.4
TCGAGTAGGTTAGTCGGTGCATTCAGCCAACATA | -0.341 | -0.428 | -0.522 | -0.341 | -1.16 | 0.254 | -0.329 | 0.678 | 1.05 | 0.958 | 1.78 | 1.93 | -0.29 | -0.55 | 0.152 | 0.147 | -0.142 | 0.0978 | 0.0806 | -0.085
CCGACTGTGGCAGAAAGGTTACCATACCATCCGG | 0.385 | 0.528 | 0.0726 | 0.75 | -0.636 | 2.16 | 2.03 | 3.65 | 1.73 | 3.6 | 0.332 | 0.812 | -0.741 | -1.03 | 0.662 | 0.984 | -0.427 | 1.47 | -0.0301 | 1.45
CGTCCAAGGTCAATGCTAGGTCAGTGGAAGCATT | 6.99 | 5.73 | 3.02 | 3.78 | 0.891 | 4.81 | 4.07 | 4.24 | 1.28 | 3.23 | 3.31 | 3.57 | -0.546 | -0.435 | 5.36 | 4.87 | 1.99 | 6.1 | 1.39 | 5.17
GCTGCTAGGTCAGGTTGCTCAGCTAACGGGTACG | 1.19 | 0.603 | -0.362 | 0.238 | -0.468 | 1.3 | 0.32 | 1.06 | -0.602 | 0.106 | 2.92 | 2.01 | -0.97 | -0.836 | 0.251 | -0.00315 | -0.858 | 0.655 | -0.624 | 3.17
ACTCGCAGGCCAAGTTTGGGTCACTCAAACAAAG | 0.277 | 0.222 | -0.578 | 0.571 | -0.644 | 1.39 | -0.313 | 0.179 | -0.845 | -0.263 | 0.227 | 0.485 | -0.206 | -0.189 | 0.897 | 0.84 | -0.477 | 1.47 | -0.257 | 1.89
AATCAAAGTTCAGGACGAGGTAACGTAAAGCACG | 3.75 | 4.39 | 2.25 | 2.03 | 0.58 | 3.2 | 2.07 | 2.19 | 0.724 | 1.26 | -0.649 | 0.571 | 0.569 | 0.969 | 1.98 | 2.9 | 1.19 | 2.55 | 1.39 | 4.19
GATACAGGGTCAGGGCCAGAGTACGCGTATTGAT | 4.33 | 2.61 | -0.233 | 2.53 | -0.183 | 4.46 | 3.86 | 3.63 | 0.972 | 2.36 | 1.35 | 2.69 | -0.0398 | -0.619 | 1.64 | 2.28 | 0.125 | 3.24 | 0.471 | 3.82
TCATATAGGTAAAAGGTGAAAGCCGGTGTGGTAA | 1.71 | 2.07 | 0.0111 | 1.77 | -0.0293 | 5.73 | 8.8 | 8.59 | 8.83 | 9.1 | 5.44 | 4.98 | 0.678 | 1.17 | 1.42 | 1.58 | 0.293 | 2.92 | 0.942 | 1.95
TTACCAAGGTGTGCTGAGGTCGTTGATCCAACTC | 0.714 | 0.293 | -0.284 | 0.587 | -0.354 | 0.88 | -0.381 | 0.606 | -0.307 | 0.00377 | -0.56 | 0.137 | -0.549 | -0.745 | 0.0378 | 2.18 | 0.694 | 1.18 | -0.699 | 0.629
CCTATTAGTTGACCATAAGGCCAACCGAAGCTCG | 0.949 | 0.37 | 0.825 | 0.782 | 0.89 | 0.392 | 0.405 | 0.45 | 0.0484 | 0.551 | 0.55 | 0.487 | 0.478 | 0.312 | 1.95 | 0.947 | 1.1 | 0.845 | 1.87 | 1.34
ATCTCTAGGTAAAGTGCAGTGAAAGATCGATAGA | 0.236 | 0.336 | -0.00202 | -0.0786 | 0.221 | 0.525 | 0.843 | 2.05 | 0.6 | 1.67 | 2.44 | 1.95 | 0.431 | 0.336 | 0.363 | -0.0343 | 0.194 | 0.372 | 0.333 | 0.504
CCTACTGGGCCAAATAGGTCATTGATGCCGATAA | 1.09 | 1.66 | 0.941 | 1.91 | -0.592 | 3.18 | 2.07 | 2.92 | 0.838 | 2.18 | 4.31 | 4.63 | 0.236 | -0.456 | 1.27 | 1.88 | 0.588 | 2.32 | 0.564 | 2.23
CGTCCAAGGTCAGAGAGGTCAGTGATTGCCGAGT | 5.58 | 5.02 | 2.88 | 4.28 | 0.656 | 4.54 | 3 | 3.95 | 0.692 | 2.55 | 3.12 | 3.08 | -0.867 | -0.653 | 4.12 | 5.79 | 10.6 | 4.66 | 1.54 | 5.09
ACTATTAGTTGACTTAGGGCGACCGATACGACGC | 0.233 | -0.0475 | -0.0351 | -0.0198 | 0.794 | -0.104 | 0.88 | 0.00253 | 0.295 | 0.183 | 0.407 | 0.174 | 1.73 | 1.51 | 0.828 | -0.0513 | 0.0652 | 0.194 | 0.515 | 0.512
CCTATTAGTTGACCATAAGGGCAACCCAAGCTCG | 1.15 | 0.607 | 0.597 | 0.677 | 0.607 | 0.81 | 0.661 | 0.62 | 0.211 | 0.475 | 0.483 | 0.597 | 0.502 | 0.375 | 1.63 | 1.12 | 1.26 | 1.22 | 1.66 | 1.53

— the supplement of paper PMC6555819
